# Shown are actives, neighbours in structure and some others; about 12% of the full set was active somewhere.
# JMJD2A Tudor inh – qHTS Assay for Inhibitors of JMJD2A-Tudor Domain | AlphaScreen JMJD2A-Tudor / H3K4me3 peptide binding | actives 4.4% (n = 390,000) | Potency, µM (titrated, usually from 114 µM), for inactives: at the top dose activity change, negative = inhibition, actives largely listed as inhibitors | Lysine-specific demethylase 4A (Homo sapiens), O75164; further: on the % scale 0 is the no-effect control and ±100 the full control effect; nearly all actives have a fitted effect of over 50% in size
# L3MBTL1 block – qHTS Assay for the Inhibitors of L3MBTL1. Lethal(3)malignant brain tumor-like protein 1 (Homo sapiens), Q9Y468. AlphaScreen L3MBTL1–H3K9me1 peptide binding. Potency, µM (highest dose often 57.1 µM), for inactives: at the highest dose activity, negative = inhibition, actives largely listed as inhibitors. actives 0.66% (n = 230,000); further: on the % scale 0 is the no-effect control and ±100 the full control effect; nearly all actives have a fitted effect of over 60% in size
#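 Read-out is AlphaScreen signal from streptavidin donor and nickel chelate acceptor beads (10 ug/mL final each) bridging L3MBTL1 (50 nM) and biotinylated K9-monomethylated H3(1-15) peptide (75 nM), after 30 min compound exposure at room temperature.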
# Sfp PPTase inh – qHTS Assay for Inhibitors of Bacillus subtilis Sfp phosphopantetheinyl transferase (PPTase). actives 3.5% (n = 310,000). 4'-phosphopantetheinyl transferase ffp (Bacillus subtilis), Q9F4F7. Potency, µM, for the others: largest response in the series, negative = inhibition, most hits filed as inhibitors. Biochemical Sfp PPTase activity, qHTS. AID 1490, 2009;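 further: the enzyme is Sfp with the accession as filed and its product quenches rhodamine fluorescence; 0% = enzyme reaction without inhibitor and -100% = no enzyme wells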
#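 Buffer: 50 mM Hepes-Na pH 7.6, 10 mM MgCl2, 0.01% Nonidet P-40, 0.01% BSA. Enzyme 15 nM, pre-exposed to compound 15 min; substrates then added and fluorescence change tracked over 30 min.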
# HP1b binding inh – HTS for Inhibitors of HP1-beta Chromodomain Interactions with Methylated Histone Tails | AlphaScreen HP1-beta / biotin-H3K9me3 peptide binding | Potency, µM (top dose mostly 114 µM), inactives show top-dose activity change, negative = inhibition, most hits filed as inhibitors | Chromobox protein homolog 1 (Homo sapiens), P83916 | actives 0.56% (n = 390,000) | AID 540317, 2011; further: nearly all actives have a fitted effect of over 70% in size
#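 AlphaScreen: HP1-beta (50 nM) preformed 30 min with biotin-H3(1-18)K9me3 peptide (50 nM) in PBS pH 7.4, 0.01% Tween-20. Compound added for 30 min at RT, then streptavidin donor/nickel chelate acceptor beads (10 ug/mL) for 30 min.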
# BAZ2B inh – qHTS Assay for Inhibitors of BAZ2B; Bromodomain adjacent to zinc finger domain protein 2B (Homo sapiens), Q9UIF8; AlphaScreen BAZ2B-H3K14Ac peptide displacement; Potency, µM (titrated, usually from 114 µM), without a hit: at the top dose activity change, negative = inhibition, actives largely listed as inhibitors; actives 4.4% (n = 360,000); further: on the % scale 0 is the no-effect control and ±100 the full control effect; nearly all actives have a fitted effect of over 60% in size
#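 Protein-peptide AlphaScreen: BAZ2B 50 nM, b-H3K14Ac 50 nM, 1x PBS pH 7.4 + 0.01% Tween-20. Preincubation 30 min RT; cpd 30 min RT (top 110 uM); beads 20 min RT, light-protected.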
# G9a block – qHTS Assay for Inhibitors of Histone Lysine Methyltransferase G9a | G9a H3K9 monomethylation, AlphaScreen, 2 h | Potency, µM (highest dose often 102 µM), without a hit: at the highest dose activity, negative = inhibition, hits mostly inhibitors | actives 8.8% (n = 350,000) | AID 504332, 2011; further: on the % scale 0 is the no-effect control and ±100 the full control effect; nearly all actives have a fitted effect of over 75% in size
#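 Signal arises when biotinylated H3K9 peptide, once monomethylated, bridges streptavidin donor and antibody-captured acceptor beads. Enzyme at 20 nM was preincubated 15 min with test compounds; peptide 500 nM and SAM 20 uM then reacted for 2 h.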
# The depositor's hits bear a star; ? = inconclusive; / = not tested or not shown; ! = a repeat was not active; [ ] = dose if it differs, or a comment. The call rests on the fitted dose curve; in most records, active means well fitted curve in the direction sought with a large enough effect; inconclusive means small, poorly fitted or top-dose-only effect, or another doubt; inactive means no such curve, though single readings can be large; an effect the other way counts as inactive or inconclusive. Potency means the concentration at half of the fitted maximal effect.
SMILES,JMJD2A Tudor inh,L3MBTL1 block,Sfp PPTase inh,HP1b binding inh,BAZ2B inh,G9a block
CCOc1cc(C=C2C(=O)NC(=O)NC2=O)cc([N+](=O)[O-])c1O,/,?,35µM*,/,56µM*,/
CC[C@]12C=CCN3CC[C@@]4(c5ccc(OC)cc5N(C)[C@H]4[C@@](O)(C(=O)OC)[C@@H]1OC(C)=O)C32 (stereo partly drawn),/,/,-6%,/,/,/
Cc1nn(C)c(C)c1-c1cccc2c1CCC(N(C)C)C2 (stereo not drawn),/,/,0%,/,/,9%[59 µM]
CCCCCCCCc1[se]c2ccccc2c1[Se]c1ccccc1,/,/,1%,/,/,-2%[59 µM]
CCOP(=O)(OCC)/C(C#N)=C/c1cc(OC)ccc1OC,-8%,10%,9%,41%,-6%,-8%[2.33 µM]
Nc1ccc(C2(c3ccc(N)cc3)CN3CCC2CC3)cc1,-24%,/,1%,3%,-3%,5.6µM*
COc1ccc2c(c[n+](C)c3c4cc5c(cc4ccc23)OCO5)c1OC,/,/,50µM*,/,/,17µM*
CC(=O)N1CCN(CC(=O)Nc2ccc(C#N)c(Cl)c2)CC1,-18%,/,9%,30%,0%,-15%
COCCN(CCOC)C(=O)CCn1c(=O)oc2ccccc21,?,?,0%,16%,-4%,?
NC(CCCCCP(=O)(O)O)C(=O)O (stereo not drawn),/,/,/,/,/,6µM*
O=C(CN1C(=O)CN=C(c2ccccc2)c2ccccc21)NCc1ccco1,-27%,20µM*,9%,9%,?,?
CCOc1cc(CN2CCN(C(=O)Cc3ccccc3)CC2)ccc1OC,28µM*,-3%,-13%,?,56µM*,/
c1ccc2c(CCNCc3ccc4c(c3)OCO4)c[nH]c2c1,?,-4%,35µM*,4%,?,?
COc1ccc(CCNCc2c(OC)ccc3ccccc23)cc1,22µM*,/,-11%,?,35µM*,14µM*
OCc1cccc[n+]1CCc1ccccc1,-10%,/,/,41%,/,/
Cc1ccc(N2C(=O)NC(=O)/C(=C\c3cc(C)n(-c4cc(C(=O)O)cc(C(=O)O)c4)c3C)C2=O)cc1,32µM*,/,12%,?,?,35µM*
Cc1c(C=C2C(=O)N(C)C(=S)N(C)C2=O)c2ccccc2n1CC(=O)NCC1CCCO1 (stereo not drawn),-27%,/,50µM*,-5%,?,14µM*
C[N+]1(C)C2CC[C@H]1CC(OC(=O)[C@@H](CO)c1ccccc1)C2 (stereo partly drawn),/,/,8%,/,/,-3%[59 µM]
COC[C@H]1OC(=O)c2coc3c2[C@@]1(C)C1=C(C3=O)C2CCC(=O)[C@@]2(C)C[C@H]1OC(C)=O (stereo partly drawn),/,/,?,/,/,28µM*!
COC(=O)c1c(Sc2ccccc2)c2ccccc2n1C,81%,/,0%,68%,30%,24%[0.501 µM]
O=C(N/N=C/c1c(O)n(CCC2=CCCCC2)c(=S)[nH]c1=O)c1ccccc1,?,6%,8%,17%,-5%,?
CN1CCc2cc(O)cc3c2C1Cc1ccc(O)c(O)c1-3 (stereo not drawn),/,/,40µM*,/,/,0.71µM*
[Cl-].[Cl-].[Hg+2],/,/,?,/,/,1.3µM*
N[C@@H](Cn1cc(I)c(=O)[nH]c1=O)C(=O)O,/,/,?,/,/,35µM*
COc1ccc(CN2CC=C(c3ccc(F)cc3)CC2)cc1Br,-16%,3%,-22%,88%,-29%,21%

# From PubChem BioAssay
